In PMC7862700, “An all-to-all approach to the identification of sequence-specific readers for epigenetic DNA modifications on cytosine”:

Tests used:
Assay in all cases: DAPPL (digital affinity profiling via proximity ligation, sequencing); 10 mM Tris-HCl pH 7.5, 50 mM NaCl, 1 mM DTT, 4% glycerol, room temperature, 30 min; GST-TFs on glutathione beads, 16-mer random dsDNA library, 0.1% formaldehyde crosslink after washing; high values mean tight binding
FEV = target: T1, FEV (Homo sapiens, UniProt Q99581 1-238); settings: protein: recombinant; tags: N-terminal GST; dsDNA, one strand shown
T1 sequence: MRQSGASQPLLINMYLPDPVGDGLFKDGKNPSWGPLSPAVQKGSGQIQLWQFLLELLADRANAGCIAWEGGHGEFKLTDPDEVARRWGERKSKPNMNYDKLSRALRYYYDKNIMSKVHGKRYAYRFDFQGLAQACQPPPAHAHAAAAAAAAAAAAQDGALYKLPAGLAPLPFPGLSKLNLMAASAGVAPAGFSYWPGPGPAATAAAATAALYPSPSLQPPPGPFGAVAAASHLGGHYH
Procedure, shortened: (§1)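 Binding signal is each hexamer's read frequency for a factor divided by its frequency in the tag-only sample. The factors were GST-fused human transcription factors from yeast, captured on glutathione beads, DNA-barcoded and pooled with that sample. Pools were incubated with 200 nmole of a random double-stranded 16-mer DNA library in Tris/NaCl/DTT/glycerol buffer at room temperature for 30 min, then washed, crosslinked with 0.1% formaldehyde, proximity-ligated with BsaI/T4 ligase (1 h, 37 °C), PCR-amplified and sequenced on an Illumina NextSeq500.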

ETV5 = ETV5 (Homo sapiens, UniProt P41161 1-510); settings: protein: recombinant; tags: N-terminal GST; dsDNA, one strand shown
Procedure, shortened: as §1

HSF1 = HSF1 (Homo sapiens, UniProt Q00613 1-529); settings: protein: recombinant; tags: N-terminal GST; chain copies: 3; dsDNA, one strand shown
Procedure, shortened: as §1

SPIC = target: T2, SPIC (Homo sapiens, UniProt Q8N5J4 1-248); settings: protein: recombinant; tags: N-terminal GST; dsDNA, one strand shown
T2 sequence: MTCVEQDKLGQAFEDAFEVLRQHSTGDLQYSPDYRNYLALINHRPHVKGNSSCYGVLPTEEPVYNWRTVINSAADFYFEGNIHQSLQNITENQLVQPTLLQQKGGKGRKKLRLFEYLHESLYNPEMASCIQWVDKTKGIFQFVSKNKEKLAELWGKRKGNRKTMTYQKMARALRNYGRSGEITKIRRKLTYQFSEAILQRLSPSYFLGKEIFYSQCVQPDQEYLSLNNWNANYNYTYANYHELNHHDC
Procedure, shortened: as §1

ELF4 = ELF4 (Homo sapiens, UniProt Q99607 1-663); settings: protein: recombinant; tags: N-terminal GST; dsDNA, one strand shown
Procedure, shortened: as §1

ELK4 = target: T3, ELK4 (Homo sapiens, UniProt P28324-2 1-405); settings: protein: recombinant; tags: N-terminal GST; dsDNA, one strand shown
T3 sequence: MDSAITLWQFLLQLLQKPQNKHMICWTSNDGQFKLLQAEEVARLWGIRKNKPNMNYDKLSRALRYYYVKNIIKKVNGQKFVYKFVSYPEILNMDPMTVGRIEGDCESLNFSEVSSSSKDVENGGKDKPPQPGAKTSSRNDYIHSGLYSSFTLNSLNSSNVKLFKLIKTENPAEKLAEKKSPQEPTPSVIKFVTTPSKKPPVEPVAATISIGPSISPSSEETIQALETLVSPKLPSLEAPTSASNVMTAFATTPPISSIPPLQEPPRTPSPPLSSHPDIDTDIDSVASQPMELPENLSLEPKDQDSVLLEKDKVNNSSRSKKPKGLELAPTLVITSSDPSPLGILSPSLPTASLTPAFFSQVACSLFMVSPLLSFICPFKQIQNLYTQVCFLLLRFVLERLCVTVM
Procedure, shortened: as §1

ETV2 = target: T4, ETV2 (Homo sapiens, UniProt O00321 1-342); settings: protein: recombinant; tags: N-terminal GST; dsDNA, one strand shown
T4 sequence: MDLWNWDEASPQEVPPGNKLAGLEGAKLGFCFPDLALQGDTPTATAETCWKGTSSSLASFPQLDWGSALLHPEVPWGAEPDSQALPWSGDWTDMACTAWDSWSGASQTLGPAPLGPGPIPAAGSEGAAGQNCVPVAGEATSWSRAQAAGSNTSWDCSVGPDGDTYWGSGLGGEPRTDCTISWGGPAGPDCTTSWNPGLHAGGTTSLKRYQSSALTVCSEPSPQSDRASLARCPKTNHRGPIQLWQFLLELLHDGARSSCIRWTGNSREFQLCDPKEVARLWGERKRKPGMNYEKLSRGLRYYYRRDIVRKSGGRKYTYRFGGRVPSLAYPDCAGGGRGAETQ
Procedure, shortened: as §1

ELF3 = target: T5, ELF3 (Homo sapiens, UniProt P78545 1-371); settings: protein: recombinant; tags: N-terminal GST; dsDNA, one strand shown
T5 sequence: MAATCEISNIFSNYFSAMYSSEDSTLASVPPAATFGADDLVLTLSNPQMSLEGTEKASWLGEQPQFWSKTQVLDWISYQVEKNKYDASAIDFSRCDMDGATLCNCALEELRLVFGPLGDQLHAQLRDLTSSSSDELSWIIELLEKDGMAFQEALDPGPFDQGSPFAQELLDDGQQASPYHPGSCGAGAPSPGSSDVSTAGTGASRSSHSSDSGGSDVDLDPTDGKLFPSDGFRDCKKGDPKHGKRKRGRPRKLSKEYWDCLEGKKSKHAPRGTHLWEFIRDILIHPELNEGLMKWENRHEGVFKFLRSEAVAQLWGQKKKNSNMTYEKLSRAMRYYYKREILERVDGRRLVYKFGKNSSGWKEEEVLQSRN
Procedure, shortened: as §1

CRX = CRX (Homo sapiens, UniProt O43186 1-299); settings: protein: recombinant; tags: N-terminal GST; dsDNA, one strand shown
Procedure, shortened: as §1

ETV1 = ETV1 (Homo sapiens, UniProt P50549 1-477); settings: protein: recombinant; tags: N-terminal GST; dsDNA, one strand shown
Procedure, shortened: as §1

ERF = target: T6, ERF (Homo sapiens, UniProt P50548 1-548); settings: protein: recombinant; tags: N-terminal GST; dsDNA, one strand shown
T6 sequence: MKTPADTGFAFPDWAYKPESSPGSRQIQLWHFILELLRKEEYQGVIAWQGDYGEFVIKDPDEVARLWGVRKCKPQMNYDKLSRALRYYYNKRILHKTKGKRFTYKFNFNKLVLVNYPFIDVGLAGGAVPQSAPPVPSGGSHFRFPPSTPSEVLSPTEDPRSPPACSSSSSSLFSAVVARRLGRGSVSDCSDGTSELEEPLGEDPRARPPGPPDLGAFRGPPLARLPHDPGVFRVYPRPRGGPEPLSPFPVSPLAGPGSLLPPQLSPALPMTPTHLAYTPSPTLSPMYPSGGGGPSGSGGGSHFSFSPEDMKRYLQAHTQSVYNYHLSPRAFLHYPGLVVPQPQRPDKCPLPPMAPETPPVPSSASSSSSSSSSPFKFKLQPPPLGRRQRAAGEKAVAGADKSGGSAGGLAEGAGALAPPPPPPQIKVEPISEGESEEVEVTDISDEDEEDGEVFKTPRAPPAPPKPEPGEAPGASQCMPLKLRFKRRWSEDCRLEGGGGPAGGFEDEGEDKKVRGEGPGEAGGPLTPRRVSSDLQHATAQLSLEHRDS
Procedure, shortened: as §1

ETV3L = target: T7, ETV3L (Homo sapiens, UniProt Q6ZN32 1-361); settings: protein: recombinant; tags: N-terminal GST; dsDNA, one strand shown
T7 sequence: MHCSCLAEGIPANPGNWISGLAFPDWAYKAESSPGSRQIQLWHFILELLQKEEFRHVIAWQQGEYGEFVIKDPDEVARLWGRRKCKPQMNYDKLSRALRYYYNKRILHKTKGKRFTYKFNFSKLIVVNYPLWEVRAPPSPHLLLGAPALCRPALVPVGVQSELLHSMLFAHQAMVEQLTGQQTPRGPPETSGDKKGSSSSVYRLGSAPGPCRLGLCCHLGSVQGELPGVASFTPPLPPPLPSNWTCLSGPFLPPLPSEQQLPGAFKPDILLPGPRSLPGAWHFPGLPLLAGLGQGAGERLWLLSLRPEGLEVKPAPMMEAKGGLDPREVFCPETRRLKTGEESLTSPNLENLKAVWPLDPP
Procedure, shortened: as §1

ETS2 = target: T8, ETS2 (Homo sapiens, UniProt P15036 1-469); settings: protein: recombinant; tags: N-terminal GST; dsDNA, one strand shown
T8 sequence: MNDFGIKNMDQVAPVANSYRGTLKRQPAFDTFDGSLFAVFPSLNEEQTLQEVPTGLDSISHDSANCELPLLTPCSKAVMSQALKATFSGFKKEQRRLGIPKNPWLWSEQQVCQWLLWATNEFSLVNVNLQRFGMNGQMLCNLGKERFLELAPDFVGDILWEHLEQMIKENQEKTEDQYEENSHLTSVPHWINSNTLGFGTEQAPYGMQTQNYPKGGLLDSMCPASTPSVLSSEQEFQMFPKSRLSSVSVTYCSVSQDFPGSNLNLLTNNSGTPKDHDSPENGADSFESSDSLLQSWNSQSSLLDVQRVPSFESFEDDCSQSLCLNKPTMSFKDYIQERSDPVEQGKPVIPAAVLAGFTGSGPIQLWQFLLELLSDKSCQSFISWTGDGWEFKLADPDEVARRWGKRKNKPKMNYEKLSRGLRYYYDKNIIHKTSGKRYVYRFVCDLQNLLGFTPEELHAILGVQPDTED
Procedure, shortened: as §1

SPDEF = target: T9, SPDEF (Homo sapiens, UniProt O95238 1-335); settings: protein: recombinant; tags: N-terminal GST; dsDNA, one strand shown
T9 sequence: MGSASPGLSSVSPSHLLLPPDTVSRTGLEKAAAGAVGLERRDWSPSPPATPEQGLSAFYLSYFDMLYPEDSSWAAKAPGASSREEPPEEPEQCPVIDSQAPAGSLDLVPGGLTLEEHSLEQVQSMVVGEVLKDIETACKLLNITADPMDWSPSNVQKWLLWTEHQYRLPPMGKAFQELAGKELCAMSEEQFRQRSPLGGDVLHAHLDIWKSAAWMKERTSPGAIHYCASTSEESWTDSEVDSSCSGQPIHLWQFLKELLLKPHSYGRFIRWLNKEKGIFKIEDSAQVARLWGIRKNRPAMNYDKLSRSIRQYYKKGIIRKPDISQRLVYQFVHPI
Procedure, shortened: as §1

ETV7 = target: T10, ETV7 (Homo sapiens, UniProt Q9Y603 1-341); settings: protein: recombinant; tags: N-terminal GST; dsDNA, one strand shown
T10 sequence: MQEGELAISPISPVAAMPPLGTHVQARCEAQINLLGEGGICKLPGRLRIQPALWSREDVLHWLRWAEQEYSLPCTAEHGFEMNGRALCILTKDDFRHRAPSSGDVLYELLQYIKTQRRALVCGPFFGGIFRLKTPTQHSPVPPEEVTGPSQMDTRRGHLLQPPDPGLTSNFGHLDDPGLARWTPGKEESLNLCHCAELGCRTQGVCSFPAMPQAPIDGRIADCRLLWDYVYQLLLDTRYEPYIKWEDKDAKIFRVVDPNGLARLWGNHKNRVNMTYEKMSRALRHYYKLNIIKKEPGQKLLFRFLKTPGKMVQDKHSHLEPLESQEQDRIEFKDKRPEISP
Procedure, shortened: as §1

ELF5 = target: T11, ELF5 (Homo sapiens, UniProt Q9UKW6-2 1-255); settings: protein: recombinant; tags: N-terminal GST; dsDNA, one strand shown
T11 sequence: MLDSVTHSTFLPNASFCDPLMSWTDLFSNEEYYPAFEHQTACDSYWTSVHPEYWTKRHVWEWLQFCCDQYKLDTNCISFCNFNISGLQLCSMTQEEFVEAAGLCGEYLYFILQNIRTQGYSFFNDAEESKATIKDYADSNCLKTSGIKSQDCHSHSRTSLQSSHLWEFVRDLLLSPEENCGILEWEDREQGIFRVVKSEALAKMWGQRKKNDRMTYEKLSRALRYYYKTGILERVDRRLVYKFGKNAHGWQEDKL
Procedure, shortened: as §1

ETV3 = target: T12, ETV3 (Homo sapiens, UniProt P41162-2 1-143); settings: protein: recombinant; tags: N-terminal GST; dsDNA, one strand shown
T12 sequence: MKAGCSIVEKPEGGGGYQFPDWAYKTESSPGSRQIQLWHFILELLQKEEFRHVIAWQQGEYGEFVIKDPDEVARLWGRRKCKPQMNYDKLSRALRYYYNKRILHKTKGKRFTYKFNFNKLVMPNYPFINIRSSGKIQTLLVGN
Procedure, shortened: as §1

ETV6 = ETV6 (Homo sapiens, UniProt P41212 1-452); settings: protein: recombinant; tags: N-terminal GST; dsDNA, one strand shown
Procedure, shortened: as §1

Chain of CRX (O43186 whole entry): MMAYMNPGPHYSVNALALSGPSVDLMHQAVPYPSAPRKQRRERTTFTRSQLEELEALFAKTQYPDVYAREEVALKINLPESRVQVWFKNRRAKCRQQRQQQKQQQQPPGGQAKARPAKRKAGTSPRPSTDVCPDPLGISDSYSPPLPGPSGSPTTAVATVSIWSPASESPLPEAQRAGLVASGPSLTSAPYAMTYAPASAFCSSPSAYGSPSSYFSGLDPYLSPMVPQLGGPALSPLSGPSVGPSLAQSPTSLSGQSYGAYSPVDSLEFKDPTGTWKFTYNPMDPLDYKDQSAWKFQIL
Chain of ELF4 (Q99607 whole entry): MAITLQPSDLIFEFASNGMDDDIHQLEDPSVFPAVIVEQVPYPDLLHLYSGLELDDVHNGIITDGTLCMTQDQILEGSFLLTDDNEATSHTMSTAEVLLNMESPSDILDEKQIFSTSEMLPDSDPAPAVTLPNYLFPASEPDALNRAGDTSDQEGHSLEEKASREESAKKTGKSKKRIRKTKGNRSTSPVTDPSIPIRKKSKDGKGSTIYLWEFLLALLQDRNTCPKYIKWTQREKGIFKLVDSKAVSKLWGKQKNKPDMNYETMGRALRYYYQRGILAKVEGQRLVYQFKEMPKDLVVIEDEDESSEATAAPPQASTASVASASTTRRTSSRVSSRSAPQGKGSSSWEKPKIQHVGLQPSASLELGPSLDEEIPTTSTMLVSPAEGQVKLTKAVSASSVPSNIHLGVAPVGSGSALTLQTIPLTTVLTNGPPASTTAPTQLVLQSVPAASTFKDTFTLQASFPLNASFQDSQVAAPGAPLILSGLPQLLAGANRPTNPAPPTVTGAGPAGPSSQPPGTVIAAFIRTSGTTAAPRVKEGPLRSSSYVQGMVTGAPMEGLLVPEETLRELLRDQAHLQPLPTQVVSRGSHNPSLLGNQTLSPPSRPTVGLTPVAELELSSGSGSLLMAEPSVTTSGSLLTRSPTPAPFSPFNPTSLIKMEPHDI
Chain of ETV6 (P41212 whole entry): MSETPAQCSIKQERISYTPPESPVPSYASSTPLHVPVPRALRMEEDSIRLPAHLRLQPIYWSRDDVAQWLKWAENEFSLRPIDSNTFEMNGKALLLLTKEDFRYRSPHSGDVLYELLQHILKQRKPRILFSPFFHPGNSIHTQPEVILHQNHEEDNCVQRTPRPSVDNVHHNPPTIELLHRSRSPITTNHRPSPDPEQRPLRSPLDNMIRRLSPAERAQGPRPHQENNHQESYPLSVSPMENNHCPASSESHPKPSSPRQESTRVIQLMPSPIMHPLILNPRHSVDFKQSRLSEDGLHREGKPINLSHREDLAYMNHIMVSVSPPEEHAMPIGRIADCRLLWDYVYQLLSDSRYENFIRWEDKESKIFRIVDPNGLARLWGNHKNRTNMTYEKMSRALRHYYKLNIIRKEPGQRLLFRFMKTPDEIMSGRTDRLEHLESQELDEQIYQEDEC
Chain of ETV5 (P41161 whole entry): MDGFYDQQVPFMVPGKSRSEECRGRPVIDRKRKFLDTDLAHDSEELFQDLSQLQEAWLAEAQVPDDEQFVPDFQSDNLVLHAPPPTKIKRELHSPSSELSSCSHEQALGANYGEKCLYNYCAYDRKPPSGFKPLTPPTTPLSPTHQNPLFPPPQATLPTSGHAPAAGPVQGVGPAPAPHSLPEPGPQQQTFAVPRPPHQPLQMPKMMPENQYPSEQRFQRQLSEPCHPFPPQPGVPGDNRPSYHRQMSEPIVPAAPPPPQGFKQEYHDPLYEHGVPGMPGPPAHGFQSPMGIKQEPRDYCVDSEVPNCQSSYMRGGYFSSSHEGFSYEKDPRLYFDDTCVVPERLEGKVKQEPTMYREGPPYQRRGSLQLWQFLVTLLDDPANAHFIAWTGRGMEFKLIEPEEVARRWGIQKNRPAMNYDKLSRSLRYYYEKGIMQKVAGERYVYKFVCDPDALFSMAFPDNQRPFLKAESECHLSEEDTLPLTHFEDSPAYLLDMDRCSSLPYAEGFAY
Chain of ETV1 (P50549 whole entry): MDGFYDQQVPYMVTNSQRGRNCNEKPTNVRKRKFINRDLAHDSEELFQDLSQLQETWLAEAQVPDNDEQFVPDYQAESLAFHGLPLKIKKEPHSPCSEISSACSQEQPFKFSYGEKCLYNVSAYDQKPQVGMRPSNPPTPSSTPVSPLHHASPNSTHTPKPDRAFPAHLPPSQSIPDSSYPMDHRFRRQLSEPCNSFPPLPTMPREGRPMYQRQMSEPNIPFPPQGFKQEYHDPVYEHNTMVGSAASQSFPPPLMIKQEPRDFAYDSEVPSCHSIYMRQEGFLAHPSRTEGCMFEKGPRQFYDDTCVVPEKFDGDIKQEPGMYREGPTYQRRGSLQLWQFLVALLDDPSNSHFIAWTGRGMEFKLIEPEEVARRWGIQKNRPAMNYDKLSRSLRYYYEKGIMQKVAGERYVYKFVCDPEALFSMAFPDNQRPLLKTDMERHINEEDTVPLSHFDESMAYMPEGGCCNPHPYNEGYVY
Chain of HSF1 (Q00613 whole entry): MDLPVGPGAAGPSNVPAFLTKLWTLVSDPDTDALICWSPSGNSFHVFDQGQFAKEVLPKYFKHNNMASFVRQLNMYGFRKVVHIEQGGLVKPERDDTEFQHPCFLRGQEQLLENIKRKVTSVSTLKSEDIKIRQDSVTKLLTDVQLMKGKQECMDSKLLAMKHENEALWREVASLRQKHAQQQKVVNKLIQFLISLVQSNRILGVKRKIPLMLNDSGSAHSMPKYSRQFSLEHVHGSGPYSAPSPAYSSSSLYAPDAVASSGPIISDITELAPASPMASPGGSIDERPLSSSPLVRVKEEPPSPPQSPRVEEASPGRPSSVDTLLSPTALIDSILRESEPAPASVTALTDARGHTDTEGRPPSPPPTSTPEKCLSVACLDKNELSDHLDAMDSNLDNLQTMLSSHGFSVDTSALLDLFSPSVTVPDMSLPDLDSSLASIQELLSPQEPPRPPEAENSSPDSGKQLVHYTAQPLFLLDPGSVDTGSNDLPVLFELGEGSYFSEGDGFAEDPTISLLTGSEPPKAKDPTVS

For ATGGTA, the binding signal (FEV) was 1.17 fold enrichment (6-mer frequency, TF over GST control), the binding signal (ETV5) was 1.43 fold enrichment (6-mer frequency, TF over GST control) and the binding signal (HSF1) was 1.21 fold enrichment (6-mer frequency, TF over GST control). For the same sequence, the binding signal (SPIC) was 1.31 fold enrichment (6-mer frequency, TF over GST control), the binding signal (ELF4) was 1.31 fold enrichment (6-mer frequency, TF over GST control) and the binding signal (ELK4) was 1.49 fold enrichment (6-mer frequency, TF over GST control). The binding signal (ETV2) was 1.45 fold enrichment (6-mer frequency, TF over GST control), the binding signal (ELF3) was 1.48 fold enrichment (6-mer frequency, TF over GST control) and the binding signal (CRX) was 1.33 fold enrichment (6-mer frequency, TF over GST control). The binding signal (ETV1) was 1.47 fold enrichment (6-mer frequency, TF over GST control), the binding signal (ERF) was 1.38 fold enrichment (6-mer frequency, TF over GST control) and the binding signal (ETV3L) was 1.35 fold enrichment (6-mer frequency, TF over GST control). The binding signal (ETS2) was 1.37 fold enrichment (6-mer frequency, TF over GST control), the binding signal (SPDEF) was 1.31 fold enrichment (6-mer frequency, TF over GST control) and the binding signal (ETV7) was 1.48 fold enrichment (6-mer frequency, TF over GST control). For the same sequence, the binding signal (ELF5) was 1.39 fold enrichment (6-mer frequency, TF over GST control), the binding signal (ETV3) was 1.35 fold enrichment (6-mer frequency, TF over GST control) and the binding signal (ETV6) was 1.31 fold enrichment (6-mer frequency, TF over GST control).
